# Measurements taken from PubChem BioAssay (Tox21).
# Results filed as inconclusive are left out. Calls of active or inactive are those of the source. Calls come from the whole dose curve.
# Target: Progesterone receptor (Homo sapiens) (UniProt P06401)
# Experiment: qHTS assay to identify small molecule agonists of the progesterone receptor (PR) signaling pathway (AID 1346784); note: nearly all actives have a fitted effect of over 30% in size
# Conditions: PR-UAS-bla HEK293T, beta-lactamase FRET ratio, 16 h; series mostly up to 92.4 µM; activation: at the top concentration
# Excerpt: U.S. Tox21 Program National Center for Advancing Translational Sciences [NCATS] NIH Chemical Genomics Center [NCGC] U.S. Environmental Protection Agency [EPA] National Institutes of Environmental Health Sciences [NIEHS] National Toxicology Program [NTP] U.S. Food and Drug Administration [FDA] […] Endocrine disrupting chemicals (EDCs) and their interactions with steroid hormone receptors like PR causes disruption of normal endocrine function. To identify the compounds that activate PR signaling, a PR-UAS-bla GripTite cell line i.e. PR-UAS-bla HEK 293T (Invitrogen, Carlsbad, CA, USA) containing a beta-lactamase reporter gene under the control of an Upstream Activator Sequence (UAS) was used to screen Tox21 10K compound library.
# Tox21 Assay Protocol Summary: PR-UAS-bla HEK 293T cells were dispensed at 3,000 cells/5 uL of assay medium containing 2% charcoal stripped FBS per well into black wall/clear-bottom 1536-well plates using a Multidrop Combi (ThermoFisher Scientific, Waltham, MA) dispenser. After the assay plates were incubated at a 37C and 5% CO2 for 6hr, 23 nL of compounds dissolved in DMSO, positive controls or DMSO only was transferred to the assay plate by a Pintool station (Kalypsys, San Diego, CA). The plates were incubated at 37C and 5% CO2 for 16hr. Then 1 uL of LiveBLAzer B/G FRET substrate was added using a BioRAPTR FRD (Flying Reagent Dispenser, Aurora Discovery, San Diego, CA). After the plates were incubated at room temperature for 2 hours, fluorescence intensity was measured by an Envision plate reader (PerkinElmer, Shelton, CT).
# % is set by controls: 0 for no effect and ±100 for the full control effect.
# Progesterone receptor (Homo sapiens), sequence (P06401 whole entry, looked up): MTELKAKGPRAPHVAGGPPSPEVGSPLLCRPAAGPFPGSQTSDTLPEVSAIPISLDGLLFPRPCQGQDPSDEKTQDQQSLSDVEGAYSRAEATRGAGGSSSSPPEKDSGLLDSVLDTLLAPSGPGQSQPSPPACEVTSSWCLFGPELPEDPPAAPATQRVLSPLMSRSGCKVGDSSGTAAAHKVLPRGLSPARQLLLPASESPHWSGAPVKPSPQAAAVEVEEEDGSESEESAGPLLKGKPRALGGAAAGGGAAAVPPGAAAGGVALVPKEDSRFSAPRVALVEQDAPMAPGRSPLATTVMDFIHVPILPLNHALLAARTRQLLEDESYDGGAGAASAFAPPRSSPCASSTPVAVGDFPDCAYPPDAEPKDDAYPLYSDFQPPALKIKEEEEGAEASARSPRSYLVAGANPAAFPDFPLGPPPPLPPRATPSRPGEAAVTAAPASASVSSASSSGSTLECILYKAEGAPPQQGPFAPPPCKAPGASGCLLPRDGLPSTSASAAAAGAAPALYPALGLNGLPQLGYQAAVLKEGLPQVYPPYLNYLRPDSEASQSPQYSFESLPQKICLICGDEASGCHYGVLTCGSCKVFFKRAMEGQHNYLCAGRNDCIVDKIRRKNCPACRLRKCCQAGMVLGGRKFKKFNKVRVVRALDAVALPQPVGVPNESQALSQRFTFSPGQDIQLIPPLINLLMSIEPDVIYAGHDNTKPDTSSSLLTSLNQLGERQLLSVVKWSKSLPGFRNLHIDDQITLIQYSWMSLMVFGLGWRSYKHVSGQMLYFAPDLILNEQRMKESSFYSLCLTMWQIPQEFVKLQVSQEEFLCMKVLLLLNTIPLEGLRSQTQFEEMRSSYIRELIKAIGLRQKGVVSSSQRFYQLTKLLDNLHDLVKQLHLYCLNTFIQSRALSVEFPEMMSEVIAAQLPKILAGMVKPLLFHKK
row,Compound,activation
1,CCOC(=O)CC(C)O (stereo not given),-1.84% (inactive)
2,CC1CCCNC1 (stereo not given),-13.1% (inactive)
3,CCN1CCN(c2cc(-c3ccc(F)cc3)c3c(n2)CCCCCC3)CC1,-3.65% [at 19 µM] (inactive)
4,NCCCC(O)(P(=O)(O)O)P(=O)(O)O,-0.192% [at 42.5 µM] (inactive)
5,CC(C)c1ccccc1N,0.279% (inactive)
6,Oc1cc2ccccc2cc1O,-0.102% (inactive)
7,CNCC[C@H](Oc1cccc2ccccc12)c1cccs1,-7.49% [at 42.5 µM] (inactive)
8,CC(C)=CC1CC(C)CCO1 (stereo not given),-0.799% (inactive)
9,CCCCOc1ccc(C(=O)CCN2CCCCC2)cc1,2.96% [at 42.5 µM] (inactive)
10,C[C@H]1O[C@@H](O[C@H]2[C@@H](O)C[C@H](O[C@H]3[C@@H](O)C[C@H](O[C@H]4CC[C@@]5(C)[C@H](CC[C@@H]6[C@@H]5C[C@@H](O)[C@]5(C)[C@@H](C7=CC(=O)OC7)CC[C@]65O)C4)O[C@@H]3C)O[C@@H]2C)C[C@H](O)[C@@H]1O,-7.8% (inactive)
11,CC(C)(c1cc(Br)c(O)c(Br)c1)c1cc(Br)c(O)c(Br)c1,-17.3% (inactive)
12,CCCCCCCC/C=C/CCCOC(C)=O,0.551% (inactive)
13,CC(CN(C)C)CN1c2ccccc2CCc2ccccc21 (stereo not given),-5.96% [at 42.5 µM] (inactive)
14,COc1cc(C(C)C)c2c(c1)S(=O)(=O)N(COc1cc(=O)n3cccc(OCCN4CCCCC4)c3n1)C2=O,8.35% [at 19 µM] (inactive)
15,O=C(O)CC(=O)O,-0.268% (inactive)
16,O=C(Nc1ccc(Cl)c(Cl)c1)c1cc(Cl)cc(Cl)c1O,-16.8% (inactive)
17,C=CC(=C)CCC=C(C)C,-14.4% (inactive)
18,CC(C(O)c1ccccc1)N(C)CCOC(c1ccccc1)c1ccccc1 (stereo not given),-5.46% [at 42.5 µM] (inactive)
19,O=C1OC(OC(=O)c2cccnc2Nc2cccc(C(F)(F)F)c2)c2ccccc21 (stereo not given),5.27% [at 42.5 µM] (inactive)
20,CC1(C)COCN1,-0.353% (inactive)

row,Compound,activation
1,O=C(O)CCCCCCC(=O)O,0.74% (inactive)
2,CC(=O)C=O,-0.723% (inactive)
3,CCCC(=O)OCC(COC(=O)CCC)OC(=O)CCC,-0.426% (inactive)
4,c1ccc2c(c1)CCC2,0.198% (inactive)
5,O=C1NC2CCCCN2C12CCN(CCCN1c3ccccc3CCc3ccc(Cl)cc31)CC2 (stereo not given),-11.7% [at 42.5 µM] (inactive)
6,C=C/C=C/C=C/CCCCC,-1.1% [at 19 µM] (inactive)
7,CC(NCCC(c1ccccc1)c1ccccc1)c1ccccc1 (stereo not given),-4.12% [at 42.5 µM] (inactive)
8,CCCCCCCCCCCCCCCC,-0.0697% (inactive)
9,O=S(=O)(O)c1cc(S(=O)(=O)O)c2ccc3c(S(=O)(=O)O)cc(S(=O)(=O)O)c4ccc1c2c43,-0.344% [at 19 µM] (inactive)
10,CCO[Si](CCCSSSSCCC[Si](OCC)(OCC)OCC)(OCC)OCC,0.496% (inactive)
11,CC(C)(C)C1=CC(=O)C=C(C(C)(C)C)C1=O,1.44% (inactive)
12,CCNc1nc(NC(C)CC)nc(OC)n1 (stereo not given),0.689% (inactive)
13,CCCCCCCCC(C)=O,-0.814% (inactive)
14,CCOC(OCC)C(=O)c1ccccc1,-0.434% (inactive)
15,CCO[Si](C)(C)OCC,-1.13% (inactive)
16,C=CC(=O)OCCN(CC)CC,-0.0064% (inactive)
17,c1cc[nH]c1,0.294% (inactive)
18,OCCCCl,-0.0508% (inactive)
19,COc1cc(C(=O)NS(=O)(=O)c2ccccc2C)ccc1Cc1cn(C)c2ccc(NC(=O)OC3CCCC3)cc12,2.46% [at 42.5 µM] (inactive)
20,CC[N+](CC)(CC)Cc1ccccc1,-0.0672% (inactive)
